The panel holds about 83,000 compounds, 20% with a hit somewhere; the sample as a whole holds those more often.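 96-well plates, one dose, 48 hours. Percent growth reported; active if below 10.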 A number with no mark means an inactive call.

In this assay the test system is MDA-MB-468 breast. Kind of assay: NCI-60 one-dose screen, 48 h (100 = growth as untreated, 0 = no growth, -100 = all killed). To be noted: 10 µM unless noted.
Turning to `COc1cccc(NC(=O)c2sc3nc(C)c(C(=O)c4ccccc4)cc3c2N)c1`, the growth is 62.1%.

In the case of `Nc1nc(Nc2ccccc2)c2ncn(Cc3ccc4c(c3)OCO4)c2n1`, the growth was 13.4%.

Turning to `CCNC(=O)C#Cc1ccc2c(C(=Nc3ccc(CN(C)C)cc3)c3ccccc3)c(O)[nH]c2c1`, the growth is 17.2%.

As to `Fc1cccc(-c2ccc3c(c2)C2(CCNCC2)CN3)c1`, the growth is 116%.

For `COc1cc(-c2nc3ccccc3o2)cc(CN2CCCCC2)c1O`, the growth was 67.1%.

In the case of `CC[C@@H](C[C@H](CCO)c1ccccc1)c1cc2ccccc2o1`, the growth was 107%.

With `S=C(S)OCN1CCOCC1`, the growth is 99.1%.

As for `Cn1cc(-c2nc(-c3c[nH]c4c(Cl)nccc34)cs2)c2cc(Br)ccc21`, the growth was 19.9%.

Consider `O=C(c1ccccc1)c1ccc(O)c2ncccc12`, for which the growth was 25.6%.

For the compound `CC(C)NC(=O)c1cc(-c2ccc(NC(=O)Nc3ccc(F)c(C(F)(F)F)c3)cc2)nc2cccnc12`, the growth was 81.4%.

For the compound `C1=NCCc2ccccc21`, the growth was 109%.

In the case of `COc1ccc(NS(=O)(=O)c2ccc(-c3cnc(C4CC4)o3)cc2)cc1`, the growth was 12.5%.

For `CN1CCN(CCC(=O)Nc2cccc(-n3cc(-c4ccncc4)c(-c4ccc(Cl)c(O)c4)n3)c2)CC1`, the growth was 12.7%.

(Values after PubChem BioAssay (NCI).)
